The target in test [1] is Rho-associated protein kinase 2 (Homo sapiens) (UniProt O75116). The settings on record: at 1 µM.
The target is the same in test [2]. To be noted: at 10 µM.
Test [3] concerns the target Proto-oncogene tyrosine-protein kinase receptor Ret (Homo sapiens) (UniProt P07949). To be noted: at 1 µM.
The target is the same in test [4]. The settings on record: at 10 µM.
The target of test [5] is T1, Tyrosine-protein kinase receptor TYRO3 (Homo sapiens) (UniProt Q06418).
T1 sequence (whole entry): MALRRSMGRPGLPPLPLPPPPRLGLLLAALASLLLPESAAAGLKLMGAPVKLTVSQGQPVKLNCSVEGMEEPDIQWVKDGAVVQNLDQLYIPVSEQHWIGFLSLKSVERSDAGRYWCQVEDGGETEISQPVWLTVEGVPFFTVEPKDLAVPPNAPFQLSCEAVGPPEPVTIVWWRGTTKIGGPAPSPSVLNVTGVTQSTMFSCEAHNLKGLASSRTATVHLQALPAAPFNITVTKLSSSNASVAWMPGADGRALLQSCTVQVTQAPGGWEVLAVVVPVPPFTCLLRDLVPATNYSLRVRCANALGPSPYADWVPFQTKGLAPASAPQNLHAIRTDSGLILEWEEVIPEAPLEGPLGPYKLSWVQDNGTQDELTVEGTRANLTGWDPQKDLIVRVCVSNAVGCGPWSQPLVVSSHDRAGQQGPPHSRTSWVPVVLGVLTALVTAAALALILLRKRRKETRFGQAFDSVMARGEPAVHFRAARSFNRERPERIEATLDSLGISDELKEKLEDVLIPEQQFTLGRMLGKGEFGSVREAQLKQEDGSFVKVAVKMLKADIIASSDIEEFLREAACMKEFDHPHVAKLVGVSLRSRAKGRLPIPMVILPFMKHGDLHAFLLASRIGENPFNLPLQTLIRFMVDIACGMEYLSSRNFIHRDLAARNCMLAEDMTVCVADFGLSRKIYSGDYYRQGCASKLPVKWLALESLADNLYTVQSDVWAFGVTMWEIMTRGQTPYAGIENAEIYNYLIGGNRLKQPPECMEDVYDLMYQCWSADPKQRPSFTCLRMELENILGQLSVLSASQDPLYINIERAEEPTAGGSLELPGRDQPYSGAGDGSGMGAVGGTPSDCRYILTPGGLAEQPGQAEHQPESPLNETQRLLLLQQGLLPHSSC
To be noted: at 10 µM.

The target of test [6] is Macrophage-stimulating protein receptor (Homo sapiens) (UniProt Q04912). The settings on record: at 1 µM.
Test [7] shares this target. The settings on record: at 10 µM.
Test [8] concerns the target Proto-oncogene tyrosine-protein kinase ROS (Homo sapiens) (UniProt P08922). To be noted: at 1 µM.
Test [9] has the same target. The settings on record: at 10 µM.
Test [10] addresses T1, Tyrosine-protein kinase receptor TYRO3 (Homo sapiens). To be noted: at 1 µM.

This passage reports residual activity results from ChEMBL document CHEMBL2218924, “A broad activity screen in support of a chemogenomic map for kinase signalling research and drug discovery” (Biochem J, 2013).

Proto-oncogene tyrosine-protein kinase ROS (Homo sapiens), sequence (P08922 whole entry): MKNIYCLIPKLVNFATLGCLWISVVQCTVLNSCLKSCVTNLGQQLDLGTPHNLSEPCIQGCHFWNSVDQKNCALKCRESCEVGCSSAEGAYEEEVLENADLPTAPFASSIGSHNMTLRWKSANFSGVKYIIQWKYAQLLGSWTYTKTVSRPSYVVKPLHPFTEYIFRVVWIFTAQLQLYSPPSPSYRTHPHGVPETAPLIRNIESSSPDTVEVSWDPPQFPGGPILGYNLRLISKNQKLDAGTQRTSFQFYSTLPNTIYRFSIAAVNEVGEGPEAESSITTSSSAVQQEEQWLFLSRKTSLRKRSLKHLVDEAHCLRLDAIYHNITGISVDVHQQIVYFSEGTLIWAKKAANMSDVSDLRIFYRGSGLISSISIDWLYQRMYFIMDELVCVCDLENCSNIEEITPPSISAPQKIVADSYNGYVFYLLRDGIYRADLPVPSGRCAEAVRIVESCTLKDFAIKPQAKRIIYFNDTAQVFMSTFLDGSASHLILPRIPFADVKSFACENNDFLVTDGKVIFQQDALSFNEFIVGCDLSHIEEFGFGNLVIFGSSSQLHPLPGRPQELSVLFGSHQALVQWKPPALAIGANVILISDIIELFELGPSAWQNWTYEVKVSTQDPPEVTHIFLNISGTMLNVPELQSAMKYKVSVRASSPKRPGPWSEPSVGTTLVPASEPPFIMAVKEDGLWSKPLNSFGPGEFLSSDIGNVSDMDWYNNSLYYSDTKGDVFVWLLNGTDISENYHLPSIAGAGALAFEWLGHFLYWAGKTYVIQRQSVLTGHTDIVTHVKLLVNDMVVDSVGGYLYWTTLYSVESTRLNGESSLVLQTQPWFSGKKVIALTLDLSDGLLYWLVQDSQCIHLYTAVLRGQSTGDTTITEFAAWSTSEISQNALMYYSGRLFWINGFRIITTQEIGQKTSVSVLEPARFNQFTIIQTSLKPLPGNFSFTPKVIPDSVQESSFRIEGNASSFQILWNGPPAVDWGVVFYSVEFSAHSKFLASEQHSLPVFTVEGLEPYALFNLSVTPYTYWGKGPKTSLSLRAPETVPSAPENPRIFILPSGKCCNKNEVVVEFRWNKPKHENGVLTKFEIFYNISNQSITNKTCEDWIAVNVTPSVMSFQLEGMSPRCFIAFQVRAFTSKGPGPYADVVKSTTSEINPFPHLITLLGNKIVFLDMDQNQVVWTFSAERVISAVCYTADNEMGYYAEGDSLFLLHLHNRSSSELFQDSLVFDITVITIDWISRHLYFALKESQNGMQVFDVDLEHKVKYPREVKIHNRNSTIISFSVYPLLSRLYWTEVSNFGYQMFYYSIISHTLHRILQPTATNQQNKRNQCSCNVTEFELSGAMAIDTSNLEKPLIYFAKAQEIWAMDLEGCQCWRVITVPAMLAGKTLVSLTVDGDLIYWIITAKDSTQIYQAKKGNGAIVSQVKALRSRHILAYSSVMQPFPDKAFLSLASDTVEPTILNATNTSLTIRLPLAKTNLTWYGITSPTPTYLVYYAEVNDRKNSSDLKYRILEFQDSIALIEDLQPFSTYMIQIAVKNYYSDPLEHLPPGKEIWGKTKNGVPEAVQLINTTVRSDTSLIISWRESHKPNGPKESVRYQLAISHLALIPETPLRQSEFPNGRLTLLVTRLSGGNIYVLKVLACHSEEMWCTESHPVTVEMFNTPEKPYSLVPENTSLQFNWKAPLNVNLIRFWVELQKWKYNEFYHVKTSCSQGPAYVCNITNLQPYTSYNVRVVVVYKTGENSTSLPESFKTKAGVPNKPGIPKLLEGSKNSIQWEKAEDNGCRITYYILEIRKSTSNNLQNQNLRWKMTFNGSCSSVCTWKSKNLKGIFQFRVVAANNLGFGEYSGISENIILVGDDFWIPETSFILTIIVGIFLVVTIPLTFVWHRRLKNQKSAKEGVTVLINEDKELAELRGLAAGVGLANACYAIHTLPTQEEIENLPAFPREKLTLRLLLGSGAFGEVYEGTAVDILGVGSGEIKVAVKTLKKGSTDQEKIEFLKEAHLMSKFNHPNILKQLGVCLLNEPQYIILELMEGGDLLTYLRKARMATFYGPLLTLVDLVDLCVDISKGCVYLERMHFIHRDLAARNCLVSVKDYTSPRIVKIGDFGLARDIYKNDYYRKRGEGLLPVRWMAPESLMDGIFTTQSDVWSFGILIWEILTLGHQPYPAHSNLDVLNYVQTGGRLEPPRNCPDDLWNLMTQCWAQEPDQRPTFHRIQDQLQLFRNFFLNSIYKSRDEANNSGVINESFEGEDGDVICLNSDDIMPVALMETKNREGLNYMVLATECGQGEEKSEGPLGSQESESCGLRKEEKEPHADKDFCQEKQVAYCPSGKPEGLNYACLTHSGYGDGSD
Rho-associated protein kinase 2 (Homo sapiens), sequence (O75116 whole entry, looked up): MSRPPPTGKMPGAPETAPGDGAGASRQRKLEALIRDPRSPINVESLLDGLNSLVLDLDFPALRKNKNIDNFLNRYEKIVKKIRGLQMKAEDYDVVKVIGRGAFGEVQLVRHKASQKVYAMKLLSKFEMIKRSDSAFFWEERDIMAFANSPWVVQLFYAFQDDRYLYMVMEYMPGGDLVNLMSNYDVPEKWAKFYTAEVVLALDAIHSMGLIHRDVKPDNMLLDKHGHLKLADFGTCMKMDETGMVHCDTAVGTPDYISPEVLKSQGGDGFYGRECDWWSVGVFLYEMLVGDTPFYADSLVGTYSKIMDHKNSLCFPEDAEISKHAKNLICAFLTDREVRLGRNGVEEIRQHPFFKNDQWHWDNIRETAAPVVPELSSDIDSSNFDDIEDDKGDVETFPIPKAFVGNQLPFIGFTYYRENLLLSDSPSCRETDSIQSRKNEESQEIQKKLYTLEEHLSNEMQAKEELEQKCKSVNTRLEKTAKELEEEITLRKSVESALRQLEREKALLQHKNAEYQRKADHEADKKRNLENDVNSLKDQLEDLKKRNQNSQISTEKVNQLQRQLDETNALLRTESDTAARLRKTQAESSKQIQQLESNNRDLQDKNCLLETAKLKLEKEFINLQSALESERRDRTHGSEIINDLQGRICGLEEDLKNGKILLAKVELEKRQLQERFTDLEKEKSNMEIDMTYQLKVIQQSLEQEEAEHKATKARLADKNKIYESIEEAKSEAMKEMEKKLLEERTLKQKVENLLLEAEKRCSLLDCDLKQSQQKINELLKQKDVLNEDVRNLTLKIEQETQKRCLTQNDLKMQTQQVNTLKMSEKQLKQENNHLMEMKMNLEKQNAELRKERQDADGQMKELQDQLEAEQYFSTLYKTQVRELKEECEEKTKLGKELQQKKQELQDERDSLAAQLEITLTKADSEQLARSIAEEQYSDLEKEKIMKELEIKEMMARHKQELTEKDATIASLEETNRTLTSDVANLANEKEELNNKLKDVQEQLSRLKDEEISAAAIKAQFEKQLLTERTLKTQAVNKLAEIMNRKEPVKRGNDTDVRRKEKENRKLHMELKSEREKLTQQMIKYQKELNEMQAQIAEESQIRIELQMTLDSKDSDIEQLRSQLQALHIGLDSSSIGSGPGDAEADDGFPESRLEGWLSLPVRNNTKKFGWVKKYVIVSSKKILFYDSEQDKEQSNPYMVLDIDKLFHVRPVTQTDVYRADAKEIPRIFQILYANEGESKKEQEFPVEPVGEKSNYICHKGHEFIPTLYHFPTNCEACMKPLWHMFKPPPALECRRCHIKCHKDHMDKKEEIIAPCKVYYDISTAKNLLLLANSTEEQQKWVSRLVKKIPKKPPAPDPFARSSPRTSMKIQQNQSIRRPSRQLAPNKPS
Macrophage-stimulating protein receptor (Homo sapiens), sequence (Q04912 25-304 limits assumed): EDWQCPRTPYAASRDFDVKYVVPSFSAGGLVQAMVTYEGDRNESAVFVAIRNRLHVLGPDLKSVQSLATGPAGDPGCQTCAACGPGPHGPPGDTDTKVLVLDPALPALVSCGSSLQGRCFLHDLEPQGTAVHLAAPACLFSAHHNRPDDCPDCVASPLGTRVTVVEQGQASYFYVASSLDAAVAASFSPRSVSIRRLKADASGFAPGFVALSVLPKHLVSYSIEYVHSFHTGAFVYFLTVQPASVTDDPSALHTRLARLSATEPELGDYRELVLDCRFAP
Macrophage-stimulating protein receptor (Homo sapiens), sequence (Q04912 310-1400 limits assumed): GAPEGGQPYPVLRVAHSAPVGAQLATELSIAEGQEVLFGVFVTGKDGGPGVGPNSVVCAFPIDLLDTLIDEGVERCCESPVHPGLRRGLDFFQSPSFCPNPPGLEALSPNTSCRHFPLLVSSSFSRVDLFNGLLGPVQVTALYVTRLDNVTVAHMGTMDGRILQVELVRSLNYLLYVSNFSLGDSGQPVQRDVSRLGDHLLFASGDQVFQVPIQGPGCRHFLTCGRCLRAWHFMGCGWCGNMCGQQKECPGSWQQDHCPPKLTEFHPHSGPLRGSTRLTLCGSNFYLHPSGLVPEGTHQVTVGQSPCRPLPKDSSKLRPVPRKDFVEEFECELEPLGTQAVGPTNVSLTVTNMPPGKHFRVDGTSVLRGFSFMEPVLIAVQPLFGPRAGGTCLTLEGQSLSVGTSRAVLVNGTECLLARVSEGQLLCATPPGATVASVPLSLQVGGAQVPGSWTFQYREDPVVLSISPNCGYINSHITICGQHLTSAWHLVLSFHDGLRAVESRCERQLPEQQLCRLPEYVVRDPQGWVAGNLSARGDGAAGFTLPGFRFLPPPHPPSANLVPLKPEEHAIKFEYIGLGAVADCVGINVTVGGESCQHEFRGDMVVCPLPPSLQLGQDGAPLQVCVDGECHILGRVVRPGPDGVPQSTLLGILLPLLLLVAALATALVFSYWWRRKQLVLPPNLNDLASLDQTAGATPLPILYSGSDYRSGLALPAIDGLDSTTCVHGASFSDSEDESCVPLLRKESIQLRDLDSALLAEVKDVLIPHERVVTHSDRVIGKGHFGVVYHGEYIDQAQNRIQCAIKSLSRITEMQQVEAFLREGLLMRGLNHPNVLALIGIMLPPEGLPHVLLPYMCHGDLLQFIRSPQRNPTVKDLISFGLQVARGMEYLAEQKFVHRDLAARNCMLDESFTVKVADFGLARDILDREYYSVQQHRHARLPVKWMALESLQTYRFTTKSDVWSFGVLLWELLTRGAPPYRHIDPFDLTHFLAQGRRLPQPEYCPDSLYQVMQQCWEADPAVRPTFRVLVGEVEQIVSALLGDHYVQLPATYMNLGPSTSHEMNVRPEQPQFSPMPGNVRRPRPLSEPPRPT

In the case of `O=S(=O)(c1cccc2cnccc12)N1CCCNCC1`, the residual activity amounted to 25% in test [1]; 4% in test [2]; 53% in test [3]; 39% in test [4]; 123% in test [5].

`O=c1cc(N2CCOCC2)oc2c1ccc1ccccc12`: the residual activity in test [1] was determined as 99%; in test [2], 67%; in [3] it was 99%; in [4], 107%; in [6], 98%; in [7], 75%. Besides, the residual activity in [8] was found to be 100%; in [9] it was 99%; in test [10], 87%; in [5] it was 93%.

As to `O=C1Nc2ccc(Cl)cc2/C1=C/c1cc(Cl)c(O)c(Cl)c1`, the residual activity in test [1] worked out at 96%; in [2] it was 65%; in test [3], 91%; in [4], 77%; in test [6] it was 61%; in test [7] it was 57%. For the same compound, the residual activity in test [8] came to 92%; in test [9] it was 90%; in test [10], 71%; in test [5], 57%.

With `Nc1ncnc2c1cnn2-c1ccccc1`, the residual activity is 92% in [1]; 66% in test [2]; 101% in [3]; 91% in test [4]; 80% in test [7]; 90% in test [10]. The residual activity in test [5] is 93%.

Turning to `O=C(CCCc1ccc(-c2ccccc2F)cc1)Nc1ccc(O)cc1`, the residual activity in [1] was found to be 106%; in test [2], 96%; in [3] it was 91%; in test [4], 86%; in [6], 85%; in test [7], 92%. Moreover, the residual activity in test [8] was 103%; in test [9] it was 100%; in test [10], 102%; in test [5], 102%.

Take `CC(C)[C@H](CO)Nc1nc(Nc2cc(N)cc(Cl)c2)c2ncn(C(C)C)c2n1`: the residual activity in test [1] was determined as 91%; in [2], 52%; in test [3], 83%; in [4], 21%; in [6], 96%; in test [7], 62%. Besides, the residual activity in [10] came out at 84%; in [5], 53%.

`CC(C)(C)n1nc(Cc2cccc3ccccc23)c2c(N)ncnc21`: the residual activity in test [1] came out at 104%; in test [2] it was 77%; in [3], 11%; in test [4], 1%; in test [6], 110%; in test [7], 77%. Besides, the residual activity in test [8] turned out to be 96%; in test [9], 94%; in test [10], 87%; in [5], 73%.

Consider `c1ccc(-c2cnc(Nc3ccc(OCCN4CCCC4)cc3)s2)cc1`, for which the residual activity in test [1] came to 110%; in test [2], 81%; in test [4] it was 37%; in test [9], 80%.

In the case of `Fc1ccc(-c2nc3n(c2-c2ccncc2)CCS3)cc1`, the figures for the residual activity in [3] and in test [4] were 98% and 83%, respectively.

`COc1cc2c(cc1OC)-c1n[nH]c(Nc3cccc(F)c3)c1C2`: the residual activity in [3] was determined as 64%; in test [4] it was 19%; in test [7], 68%; in test [5] it was 50%.

`O=C1NC(=O)C(c2cn(CCCn3ccnc3)c3ccccc23)=C1Nc1ccccc1`: the values for the residual activity in test [3] and in test [4] were 102% and 70%, respectively.

For `CCN(CC)CCNC(=O)c1c(C)[nH]c(/C=C2\C(=O)Nc3ccc(Cl)cc32)c1C`, the residual activity was -1% in test [3]; -1% in [4]; 40% in [7]; 24% in [10]; -1% in test [5].

Take `O=C1NC(=O)C(c2c[nH]c3ccccc23)=C1c1c[nH]c2ccccc12`: the results for the residual activity in test [3], in [4] and in test [7] were 79%, 28% and 70%, respectively.

As for `CCCCc1c(-c2ccc(OC)cc2)[nH]c2nccnc12`, the residual activity is 79% in test [1]; 45% in test [3]; 63% in [4]; 85% in [6]; 103% in [7]; 88% in test [9]. Besides, the residual activity in test [10] turned out to be 107%; in test [5] it was 105%.

Regarding `CN(C)S(=O)(=O)c1ccc2c(c1)/C(=C/c1cc3c([nH]1)CCCC3)C(=O)N2`, the residual activity in test [1] is 99%; in [3] it was 22%; in [4], 37%; in test [6] it was 64%; in [7] it was 83%; in test [10] it was 67%. The residual activity in test [5] stood at 69%.

Consider `Cc1cc(C)c(/C=C2\C(=O)Nc3ccccc32)[nH]1`, for which the results for the residual activity in [2], in [10] and in [5] were 80%, 68% and 62%, respectively.

Regarding `CC(C)N(CCC(=O)c1ccc2ccccc2c1)Cc1ccccc1`, the figures for the residual activity in test [2], in test [7] and in test [10] were 82%, 67% and 84%, respectively.

As for `NC(=O)c1ccc(-c2nc(-c3ccc4c(c3)OCCO4)c(-c3ccccn3)[nH]2)cc1`, the residual activity in test [6] came to 94%; in test [7] it was 86%.

Turning to `N#Cc1c(NC(=O)c2cccc3ccccc23)sc2c1CCCC2`, the residual activity in test [2] was 99%; in test [6], 74%; in [7] it was 65%; in test [8] it was 93%; in [9] it was 96%; in [5], 92%.

`O=C(Nc1nc2ccccc2n1CCN1CCOCC1)c1cccc([N+](=O)[O-])c1`: the values for the residual activity in [3] and in [4] were 88% and 101%, respectively.

With `CN([C@@H](Cc1ccc(OS(=O)(=O)c2cccc3cnccc23)cc1)C(=O)N1CCN(c2ccccc2)CC1)S(=O)(=O)c1cccc2cnccc12`, the residual activity in [10] turned out to be 118%.

For `CCOC(=O)c1c(C)[nH]c(/C=C2\C(=O)Nc3ccccc32)c1C`, the results for the residual activity in [3] and in test [4] were 24% and 14%, respectively.

As to `Oc1cccc(-c2nc(N3CCOCC3)c3oc4ncccc4c3n2)c1`, the residual activity in test [10] worked out at 82%; in test [5], 93%.

Take `O=C(c1ccccc1)c1ccc(N2CCOCC2)cc1O`: the residual activity in test [2] is 90%; in [3], 94%; in test [4], 100%; in test [6], 90%; in test [7], 99%; in test [8] it was 96%. For the same compound, the residual activity in test [9] turned out to be 98%.

For the compound `O=S(=O)(NCCNC/C=C/c1ccc(Br)cc1)c1cccc2cnccc12`, the residual activity in test [4] worked out at 82%.

As to `O=C1Cc2c([nH]c3ccc([N+](=O)[O-])cc23)-c2ccccc2N1`, the residual activity in test [3] came to 103%; in [4], 79%; in test [6], 100%; in test [7], 108%.

Turning to `O=C1Cc2c([nH]c3ccc(Br)cc23)-c2ccccc2N1`, the residual activity in test [4] is 72%; in test [6], 72%; in test [7], 77%; in test [5], 83%.

Turning to `COc1cc2nccc(Oc3ccc(NC(=O)Nc4cc(C)on4)c(Cl)c3)c2cc1OC`, the residual activity in test [3] was 0%; in test [4] it was -1%; in test [6] it was 31%; in test [7], 3%; in [8], 24%; in test [9], 16%. For the same compound, the residual activity in test [10] came to 10%; in [5] it was 8%.

Regarding `O=c1cc(N2CCNCC2)oc2c(-c3ccccc3)cccc12`, the residual activity in test [2] was found to be 80%; in [6], 76%; in [7] it was 58%; in [8] it was 97%; in [9], 91%; in [10] it was 94%. Besides, in test [5], the residual activity stood at 96%.

In the case of `N#C/C(=C1/Nc2ccccc2S1)c1ccnc(NCCc2cccnc2)n1`, the residual activity in test [3] amounted to 63%; in [4], 47%; in test [6], 84%; in test [7] it was 46%; in test [10] it was 97%; in test [5], 74%.

With `O=c1c(-c2ccc(F)cc2)c(-c2ccncc2)[nH]n1-c1ccc(Cl)cc1`, the results for the residual activity in [4], in [6] and in test [7] were 55%, 78% and 80%, respectively.

Regarding `O=C1NC(=O)C(c2cn(CCCO)c3ncccc23)=C1c1cnccn1`, the residual activity stood at 82% in test [3], 81% in test [4], 66% in test [6] and 58% in [7].

In the case of `COc1ccc2c(c1)c(C1=C(c3c[nH]c4ccccc34)C(=O)NC1=O)cn2CCCN(C)C`, the residual activity in test [3] was 75%; in test [4], 45%; in test [6], 77%; in [7], 56%; in test [10], 79%; in test [5] it was 76%.
